What is called inhibition is the relative decrease from the control value, in per cent.

These results are taken from PubChem BioAssay AID1159606 (Sanford-Burnham Center for Chemical Genomics, 2016).

Screen size: about 360,000 compounds; about 7,300 (2%) were called active. No stated cut-off is given here; in the data, active means inhibition above about 50%; inactive means the rest. The entries come from a sample that favours actives as a whole.

The experiment in a line: blockers of TWEAK-induced Fn14 reporter activity – luciferase reporter cells, uHTS, primary screen (AID 1159606). The settings on record: TWEAK-stimulated Fn14 reporter cells, luciferase luminescence, 8 h; at 10 µM; stronger effect = higher value. Background: A reporter such as luciferase makes a cellular process visible.
As for `Cc1ccccc1C(CC(=O)c1cccs1)C(C#N)C#N` (stereo unspecified), the inhibition was 83.8% (active). To `Cc1nc2nc(SCC(=O)c3ccccc3)[nH]c2cc1Br` belongs -4.34% (inactive). To `O=C1CC(c2ccccc2)C(c2ccccc2)=NN1` (stereo unspecified) belongs -8.4% (inactive).

On to `C=CCc1ccccc1OCC(O)CN1CCN(CCO)CC1` (stereo unspecified), for which the inhibition was -11.8% (inactive). On to `Cc1ccc2c(c1)N(CC(=O)N1CCC(O)CC1)C(=O)CO2`, for which the inhibition was 33.3% (inactive).

`COc1ccccc1NC(=O)Nc1nnc(Cc2ccc(F)cc2)s1`: the inhibition was -26.6% (inactive). For `CCOc1ccc(Cn2c(SCCCCC#N)nc3c2c(=O)n(C)c(=O)n3C)cc1OCC` the value was -21.4% (inactive); for `COC(=O)c1sc(NC(=O)c2ccc(OC)cc2OC)nc1C`, 69% (active); for `O=C(NC1CC1)c1ccc(-c2ccccc2)cc1`, -4.49% (inactive). For `CN(C(=O)Nc1ccc(Cl)cc1)n1cnc2ccccc2c1=O` the value was 1.4% (inactive). For `O=C(c1ccc2c(c1)N(Cc1ccc(F)cc1)C(=O)CS2)N1CCOCC1` the value was -16.2% (inactive); for `Cc1nnc(SC(C(=O)Nc2cc(Cl)cc(Cl)c2)c2ccccc2)[nH]c1=O` (stereo unspecified), -1.44% (inactive); for `CC(C)Oc1ccc(S(=O)(=O)N2CCOCC2)cc1NC(=O)C1CSC2(C)CCC(=O)N12` (stereo unspecified), -10.2% (inactive). As to `CN1OC[C@@H]2CN(S(=O)(=O)c3cccc(C(F)(F)F)c3)[C@H](c3ccc(-c4cc5ccccc5o4)cc3)C[C@@H]21`, the inhibition is 62.2% (active).

With `Cc1ccc(NC(=O)c2ccco2)cc1`, the inhibition was -27.8% (inactive). To `CC(C)(C)OC(=O)C[C@@H]1C/C=C\C[C@@H](CC(=O)NCCO)C(=O)N[C@H](Cc2c[nH]c3ccccc23)COC1=O` belongs -8.05% (inactive); to `COc1cc2c(=O)n(C)c3ccccc3c2cc1OC`, -37.3% (inactive). For `CC1(C)OC(=O)C2=C(C[C@@H](C3CCCC3)O[C@@H]2c2ccc(Cl)cc2)O1` the value was 1.8% (inactive).

Take `CCOC(=O)c1cc(-c2sc(NC(=O)c3ccccc3)nc2C)n(CCO)n1`: the inhibition was -0.09% (inactive). To `CC(=O)c1ccc(N2CCN(CC(O)c3ccccc3)CC2)cc1` (stereo unspecified) belongs 15.1% (inactive). For `Cc1cc(NC(=O)CSc2nnnn2-c2ccc(F)cc2)no1`, the inhibition was -11.5% (inactive). To `Fc1ccc(-c2ccc(CNCc3ccccn3)o2)cc1Cl` belongs -29.9% (inactive); to `O=C(COc1ccccc1)N1CCN=C1SCc1cccc(F)c1`, -2.31% (inactive). With `CCOC(=O)C(=Cc1ccccc1OC)C(=O)OCC`, the inhibition is 81.9% (active).

On to `O=C(COC(=O)/C=C/c1cn(-c2ccccc2)nc1-c1cccnc1)Nc1ccc(Cl)cc1Cl`, for which the inhibition is -65% (inactive). To `O=C(COC(=O)c1ccncc1)c1ccccc1` belongs -3.5% (inactive); to `O=[N+]([O-])c1ccc(O)c(/C=N/Nc2ccccc2[N+](=O)[O-])c1`, 71.5% (active). To `O=C1CCC(=O)N1c1ccc(NCCc2ccccc2F)c([N+](=O)[O-])c1` belongs -12.8% (inactive); to `CCOC(=O)c1cc(NC(=O)SCC(=O)O)c(C)nc1C`, -2.03% (inactive).

For `CCCn1c(N)c(C(=O)CSc2nnc(Cc3cccs3)n2C2CC2)c(=O)[nH]c1=O`, the inhibition was -4.97% (inactive). Regarding `CC/C(O)=C1\C(=O)CC(C)(C)CC1=NCCc1nc2ccccc2[nH]1`, the inhibition was 4.19% (inactive). To `CCOC(=O)C1CCCCN1Cc1ccc(OC)c(OC)c1OC` (stereo unspecified) belongs -2.28% (inactive); to `Cc1ccc(C)c(N2CCN(C(=O)CCCCCn3c(=S)[nH]c4ccc(N5CCOCC5)cc4c3=O)CC2)c1`, 88.1% (active).

Take `C[C@@H]1CN([C@@H](C)CO)C(=O)CCCn2nncc2CO[C@H]1CN(C)Cc1ccc(C(F)(F)F)cc1`: the inhibition was 1.47% (inactive). For `COc1ccccc1C(=O)c1ccccc1C(=O)c1ccccc1` the value was 9.79% (inactive); for `Cc1cccnc1CCNC(=O)C1CCC(=O)N(Cc2cccc(F)c2)C1` (stereo unspecified), -10.1% (inactive).

In the case of `CCCN(CC(=O)Nc1ccc(OC)c(OC)c1)CC(=O)Nc1ccc(F)c(F)c1F`, the inhibition was -5.89% (inactive). To `Cc1ccc(Nc2nc(CSc3nnc(-c4ccncc4)n3-c3ccccc3C)cs2)cc1` belongs 74.3% (active); to `Cc1cccc(NC(=O)C2CC(=O)OC23CCCC3)c1` (stereo unspecified), 14.4% (inactive); to `CC1CN(C(=O)c2cc(COc3c(F)cccc3F)on2)CCN1C` (stereo unspecified), -6.71% (inactive).

Take `O=C(O)CCn1cc(/C=C/C(=O)c2ccc(Cl)cc2)c(-c2cccc(Br)c2)n1`: the inhibition was 66% (active).

With `O=C(Cc1cccc2ccccc12)NCCC1=CCCCC1`, the inhibition is 99.4% (active). To `O=C1c2ccccc2C(Nc2ccc3c(c2)OCCO3)N1Cc1ccco1` (stereo unspecified) belongs 70.9% (active); to `CCCCN(C(=O)C1=NN(c2cc(C)ccc2C)C(=O)CC1)c1c(N)n(CCC)c(=O)[nH]c1=O`, 4.67% (inactive); to `CSc1ccccc1NC(=O)COC(=O)CCCOc1ccc(C)cc1`, -5.19% (inactive). For `O=C1NC[C@H](CCCCN2C[C@H](Cc3ccc(O)cc3)N(CCc3ccccc3)C(=O)C2=O)N(CCc2ccccc2)C1=O` the value was 13.5% (inactive); for `CC(=O)Nc1ccc(S(=O)(=O)N2CCCC2C(=O)O)cc1` (stereo unspecified), 0.16% (inactive); for `CCc1cccc(CC)c1NC(=O)COc1ccccc1C(=O)c1cc(C#N)c(=O)n(C2CCCCC2)c1`, 19.8% (inactive). To `Cc1onc(-c2ccccc2Cl)c1C(=O)OCc1nnc(-c2ccccc2)o1` belongs -0.22% (inactive); to `CC(CN1CCCCC1)OC(=O)c1ccccc1Cl` (stereo unspecified), 16.6% (inactive); to `CCC(Sc1nncn1C)C(=O)Nc1nnc(-c2ccc(Cl)cc2)s1` (stereo unspecified), 2.15% (inactive).

Turning to `CN1CCN(c2ccc(NC(=O)c3ccc4c(c3)OCCO4)cc2Cl)CC1`, the inhibition was 17.5% (inactive). To `C#CCN(N(C)c1ncc(C(F)(F)F)cc1Cl)S(=O)(=O)c1ccc2ccccc2c1` belongs 18% (inactive); to `CCOc1ccc(CN2CCNC(=O)C2CC(=O)NCCCC2CCCC2)cc1` (stereo unspecified), 7.15% (inactive). To `CSc1ncnc2c1ncn2CC(=O)C1CCC2C3CCC4=CC(=O)CCC4(C)C3CCC12C` (stereo unspecified) belongs 105% (active); to `COc1ccc(COC[C@H](CC(C)C)N2CCN(C(=O)c3cccc(C(F)(F)F)c3)CCC2=O)cc1`, 0.93% (inactive); to `Cc1ccc(S(=O)(=O)C(C#N)c2nc3ccccc3nc2N2CCCC2)cc1C` (stereo unspecified), 12.6% (inactive).

With `C=CCn1nc(C(=O)OCC)cc1-c1sc(NC(=O)c2ccccc2)nc1C`, the inhibition was 32.2% (inactive). For `CN(c1ccc(OCC(=O)OCC(=O)Nc2cccc([N+](=O)[O-])c2)cc1)S(=O)(=O)c1ccc(F)cc1` the value was -9.04% (inactive); for `Cc1c(NC(=O)c2cc(-c3ccc(Br)cc3)on2)c(=O)n(-c2ccccc2)n1C`, 10.9% (inactive); for `COC(=O)c1c(C)[nH]c(C(=O)/C=C/c2ccc(Cl)cc2)c1C`, -23.7% (inactive). For the compound `OCCCNc1nccc(-c2cc(Nc3cccc(Cl)c3)ncn2)n1`, the inhibition was 97.3% (active).

On to `Cc1nc2ccccc2c(=O)n1NC(=O)c1ccc(Cl)c([N+](=O)[O-])c1`, for which the inhibition was 32.6% (inactive). Turning to `Fc1ccc(/C=N/n2c(COc3ccccc3)n[nH]c2=S)cc1`, the inhibition is -16.7% (inactive). To `Cc1cc(Cl)c(S(=O)(=O)Nc2ccc3c(c2)OCCO3)cc1OCC(N)=O` belongs 86.8% (active).

As for `COc1ccc(-c2nn(C)c(=O)c3ccccc23)cc1CNC(=O)C1CCCCC1`, the inhibition was -37.6% (inactive). For `CC1CN(c2cc(=O)n(Cc3ccc(F)cc3)c(=O)[nH]2)CC(C)O1` (stereo unspecified) the value was -5.29% (inactive). For `O=C(CN1CCN(C2CCS(=O)(=O)C2)CC1)N1N=C(c2ccc(Cl)cc2)CC1c1ccco1` (stereo unspecified) the value was 73.8% (active); for `O=c1c2c(ncn1Cc1ccccc1)nc1n2CCC1`, -3.28% (inactive); for `CC(C)NS(=O)(=O)c1ccc(NC(=O)c2cccnc2)cc1`, -3.3% (inactive). For `COC(=O)[C@]12CCCCC=C1N(Cc1ccco1)C(=O)[C@H](CC(=O)NCCCCc1ccccc1)C2` the value was 16.9% (inactive); for `O=C(Nc1ccc2ccccc2c1)Nc1ccc2snnc2c1`, 74.8% (active).

Regarding `CCc1nc2ccc(C(=O)Nc3cc(-c4ccccc4)ccc3OC)cn2c1N(CC)CC(=O)N(C)C`, the inhibition was 9.07% (inactive). For `COc1ccc(-c2c(C)nn3c(N4CCC(C(=O)N5CCCCC5)CC4)cc(C)nc23)cc1OC` the value was -3.08% (inactive). Consider `O=S1(=O)CC(N2CCN(CCO)CC2)CN1Cc1cn(Cc2cccc(Cl)c2)nn1` (stereo unspecified), for which the inhibition is 13.2% (inactive). `O=C(CCCN1C(=O)C(c2ccccc2)Oc2cccnc21)Nc1ccccc1Br` (stereo unspecified): the inhibition is -8.78% (inactive). For `CC(C)(C)c1nc2ccccc2c(=O)n1N1C(=O)c2ccccc2C1=O`, the inhibition is 20.8% (inactive). To `COC(=O)c1ccccc1Oc1c(F)c(F)nc(N2CCOCC2)c1F` belongs -14.1% (inactive); to `CCOC(=O)c1cc(C)sc1NC(=O)C1CCC1`, 13.5% (inactive). To `COC(=O)[C@@]1(Cc2ccc(F)cc2)[C@H]2c3cc(C(=O)N4CCCC4)n(Cc4ccc(OC(F)(F)F)cc4)c3C[C@H]2CN1C(=O)c1ccccc1` belongs 18.4% (inactive); to `CCn1cc(CN2CCCC(CNS(=O)(=O)Cc3ccccc3)C2)cn1` (stereo unspecified), 1.85% (inactive). To `Cc1noc(/C=C/c2ccco2)c1S(=O)(=O)N1CCC(C(=O)Nc2ccc(Cl)cn2)CC1` belongs 51% (active); to `COc1ccc(C(C#N)=C2C=CC(=NO)c3ccccc32)cc1`, 88% (active); to `C=CCNc1nc(N)c(C(=C(C#N)C#N)c2ccccc2)s1`, 17.7% (inactive).

In the case of `CCc1oc(-c2ccc(OC)cc2)c(C(=O)OCCCCCO)c1C(C)OCCO` (stereo unspecified), the inhibition is -8.4% (inactive). To `COC(=O)Cc1[nH]n(-c2nc3ccccc3s2)c(=O)c1C(C)=Nc1ccc(OC)cc1` belongs 101% (active). For `Cc1ccc(Cc2c(-c3ccco3)nc3ccc(Cl)cn23)cc1` the value was 48.4% (inactive); for `COc1cc(-c2nnc(Cn3cc(C(F)(F)F)ccc3=O)o2)cc(OC)c1OC`, -25.3% (inactive).

On to `O=C(Cn1nnc2ccccc2c1=O)Nc1cc(C(F)(F)F)ccc1N1CCOCC1`, for which the inhibition is 1.74% (inactive). For `O=C(Nc1ccc(N2CCCC2=O)cc1)c1cncc(Br)c1` the value was 50.3% (active); for `COc1ccc(NC(=O)CC2C(=O)NC3CCCCC3N2C(=O)c2ccc(F)cc2)cc1` (stereo unspecified), 3.34% (inactive).
